Records with an inconclusive call do not appear. Activity calls are given as the source filed them. Unless noted, the call rests on the fitted dose curve; in most records, active means well fitted curve in the direction sought with a large enough effect in the repeat runs; inconclusive means weak or mixed curves; inactive means no such curve, though single readings can be large; an effect the other way counts as inactive or inconclusive.
Columns and labels:
[1] = qHTS assay to identify small molecule antagonists of the estrogen related receptor (ERR) signaling pathway from Tox21 library - cell viability counter screen (AID 1224834); further: nearly all actives have a fitted effect of over 30% in size
Method in brief: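 Cytotoxicity of test substances is gauged in the same ERR cells used for the antagonist screen, after 17.5 h of compound treatment at 37 C, by CellTiter-Fluor fluorescence measured after 30 min.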

[2] = target: Luciferin 4-monooxygenase (Photinus pyralis) (UniProt P08659); assay: qHTS assay to identify small molecule inhibitors of firefly luciferase (AID 1224835); further: series mostly up to about 120 µM; nearly all actives have a fitted effect of over 25% in size
Method in brief: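 Inhibition of purified Photinus luciferase is measured by luminescence. Substrate levels (D-luciferin, ATP) sit at their KM values. Each compound is tested in a concentration series.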

[3] = qHTS assay to identify small molecule antagonists of the estrogen related receptor signaling pathway with the pleiotropic PPARgamma coactivator (PGC) from Tox21 10K library - cell viability counter screen (AID 1224840; active means well fitted cell-killing curve with a large enough effect in the repeat runs, not every such curve was filed as active; further: nearly all actives have a fitted effect of over 40% in size)
Method in brief: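 Step one, plate 2,000 PGC/ERR cells per well; step two, incubate 6 h at 37 C/5% CO2; step three, pin-transfer compounds; step four, incubate 17.5 h; step five, add CellTiter-Fluor and read fluorescence after 30 min.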

[4] = qHTS assay to identify small molecule antagonists of the estrogen related receptor signaling pathway with the pleiotropic PPARgamma coactivator (PGC) from Tox21 10K library (AID 1224841; call rule not given here; further: actives are mostly falling curves and most rising ones were filed inactive; nearly all actives have a fitted effect of over 50% in size; further: potency means the concentration at half of the fitted maximal effect; on activity, negative = inhibition: series mostly up to about 92 µM)
Method in brief: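 Antagonism in this quantitative HTS is taken from loss of luciferase signal in PGC/ERR cells. Cells (2,000/well) are treated with compounds in DMSO after a 6 h settling period and read by One-Glo luminescence after 18 h.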

[5] = qHTS assay to identify small molecule agonists of the estrogen related receptor signaling pathway with the pleiotropic PPARgamma coactivator (PGC) from Tox21 10K library (AID 1224842); further: nearly all actives have a fitted effect of over 15% in size; further: potency means the concentration at half of the fitted maximal effect
Method in brief: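 Luminescence from One-Glo (30 min, room temperature) measured after PGC/ERR cells had 18 h at 37 C with pinned compound (23 nL in DMSO). Cells had been seeded at 2,000 per well and pre-incubated 6 h.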

[6] = target: Thyrotropin receptor (Homo sapiens) (UniProt P16473); assay: qHTS assay to identify small molecule agonists of the thyroid stimulating hormone receptor (TSHR) signaling pathway (AID 1224843; calls by dose curve; further: nearly all actives have a fitted effect of over 45% in size; further: potency means the concentration at half of the fitted maximal effect)
Method in brief: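 Screening of the Tox21 10K collection used HEK293 cells engineered with TSHR at 800 cells per well. After a 30-min room-temperature compound exposure, HTRF cAMP reagents were added and fluorescence recorded 1 h later.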

[7] = qHTS assay to identify small molecule antagonists of the constitutive androstane receptor (CAR) signaling pathway - cell viability counter screen (AID 1224837); further: series mostly up to about 92 µM; nearly all actives have a fitted effect of over 45% in size
Method in brief: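 Multiplexed cytotoxicity read-out for the CAR antagonist screen: double-stable HepG2-CYP2B6-hCAR cells co-treated with 50 nM CITCO (final) and compound over 15 concentrations, incubated 23 hr, then assessed by CellTiter-Fluor fluorescence.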

[8] = target: Nuclear receptor subfamily 1 group I member 3 (Homo sapiens) (UniProt Q14994); assay: qHTS assay to identify small molecule agonists of the constitutive androstane receptor (CAR) signaling pathway (AID 1224839); further: nearly all actives have a fitted effect of over 15% in size; further: potency means the concentration at half of the fitted maximal effect;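 on activation: HepG2 cells stably carrying human CAR and a CYP2B6 luciferase reporter; series mostly up to about 92 µM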
Method in brief: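 In this screen, CAR-driven CYP2B6 promoter activity is measured by luminescence in HepG2-CYP2B6-hCAR cells after 24 h with test compounds and 0.75 uM PK11195 (final concentration).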

[9] = target: Nuclear receptor subfamily 1 group I member 3 (Homo sapiens) (UniProt Q14994); assay: qHTS assay to identify small molecule antagonists of the constitutive androstane receptor (CAR) signaling pathway (AID 1224838); further: nearly all actives have a fitted effect of over 40% in size; further: potency means the concentration at half of the fitted maximal effect
Method in brief: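 Compounds were titrated across 15 concentrations onto HepG2 cells double-stably expressing hCAR and a CYP2B6-2.2kb reporter, together with 50 nM CITCO (final). After 24 h at 37 C, luciferase activity was measured by luminescence.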

[10] = qHTS assay to identify small molecule agonists of the constitutive androstane receptor (CAR) signaling pathway - cell viability counter screen (AID 1224836); further: series mostly up to about 92 µM; nearly all actives have a fitted effect of over 45% in size
Method in brief: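 Compound titrations (15 concentrations) went onto HepG2-CYP2B6-hCAR cells 4 h after seeding, alongside PK11195 at a final 0.75 uM; a 23 h, 37 C/5% CO2 incubation preceded CellTiter-Fluor viability measurement.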
On the % scale 0 is the no-effect control and ±100 the full control effect.

Nuclear receptor subfamily 1 group I member 3 (Homo sapiens), sequence (Q14994 whole entry, looked up): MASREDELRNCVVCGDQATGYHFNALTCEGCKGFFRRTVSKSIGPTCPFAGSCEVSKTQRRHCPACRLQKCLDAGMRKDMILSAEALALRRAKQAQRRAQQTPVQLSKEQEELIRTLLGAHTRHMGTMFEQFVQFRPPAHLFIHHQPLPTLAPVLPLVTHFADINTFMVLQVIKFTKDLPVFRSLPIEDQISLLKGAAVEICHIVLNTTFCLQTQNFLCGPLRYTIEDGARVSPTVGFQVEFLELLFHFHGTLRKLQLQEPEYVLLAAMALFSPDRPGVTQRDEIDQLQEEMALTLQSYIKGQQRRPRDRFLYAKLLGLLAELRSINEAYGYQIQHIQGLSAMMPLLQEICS
Luciferin 4-monooxygenase (Photinus pyralis), sequence (P08659 whole entry, looked up): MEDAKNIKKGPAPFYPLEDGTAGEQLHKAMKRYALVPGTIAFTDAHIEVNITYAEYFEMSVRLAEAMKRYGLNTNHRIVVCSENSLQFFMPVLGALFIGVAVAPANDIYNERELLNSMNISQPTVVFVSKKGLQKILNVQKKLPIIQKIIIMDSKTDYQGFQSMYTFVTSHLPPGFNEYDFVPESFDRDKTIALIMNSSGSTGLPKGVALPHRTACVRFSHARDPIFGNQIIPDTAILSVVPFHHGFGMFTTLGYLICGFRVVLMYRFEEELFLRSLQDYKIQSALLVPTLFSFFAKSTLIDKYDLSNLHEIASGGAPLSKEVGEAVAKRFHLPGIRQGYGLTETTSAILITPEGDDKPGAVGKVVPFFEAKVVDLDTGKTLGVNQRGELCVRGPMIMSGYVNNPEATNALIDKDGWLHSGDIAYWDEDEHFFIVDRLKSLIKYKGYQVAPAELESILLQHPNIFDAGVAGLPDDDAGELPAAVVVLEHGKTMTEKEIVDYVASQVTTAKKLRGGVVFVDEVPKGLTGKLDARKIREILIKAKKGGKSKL
Thyrotropin receptor (Homo sapiens), sequence (P16473 whole entry, looked up): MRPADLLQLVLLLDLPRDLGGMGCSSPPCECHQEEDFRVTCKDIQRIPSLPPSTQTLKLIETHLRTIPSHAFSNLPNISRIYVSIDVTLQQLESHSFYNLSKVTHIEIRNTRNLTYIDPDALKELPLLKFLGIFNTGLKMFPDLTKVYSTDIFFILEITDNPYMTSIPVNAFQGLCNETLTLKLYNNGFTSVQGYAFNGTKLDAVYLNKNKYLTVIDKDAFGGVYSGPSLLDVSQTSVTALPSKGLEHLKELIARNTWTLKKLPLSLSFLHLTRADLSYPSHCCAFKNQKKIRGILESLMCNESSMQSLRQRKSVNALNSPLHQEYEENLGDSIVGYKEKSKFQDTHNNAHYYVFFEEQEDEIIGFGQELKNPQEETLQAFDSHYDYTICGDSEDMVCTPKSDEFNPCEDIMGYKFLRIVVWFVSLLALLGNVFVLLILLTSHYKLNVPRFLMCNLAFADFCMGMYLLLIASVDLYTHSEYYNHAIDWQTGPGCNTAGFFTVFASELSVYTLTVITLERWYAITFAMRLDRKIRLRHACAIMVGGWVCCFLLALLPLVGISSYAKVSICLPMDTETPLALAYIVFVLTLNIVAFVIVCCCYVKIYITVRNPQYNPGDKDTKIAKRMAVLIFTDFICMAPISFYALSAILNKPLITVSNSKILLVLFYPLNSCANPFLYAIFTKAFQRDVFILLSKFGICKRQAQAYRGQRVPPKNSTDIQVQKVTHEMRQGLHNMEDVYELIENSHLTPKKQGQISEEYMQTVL

CC(C)S
inactive: Potency [1] | Potency [2] | Potency [3] | Potency [4] | Potency [5] | Potency [6]

CCCS(=O)c1ccc2nc(NC(=O)OC)[nH]c2c1 (stereo unspecified)
inactive: Potency [1] | Potency [2] | Potency [7] | Potency [8] | Potency [3] | Potency [6]

Nc1cccc(S(=O)(=O)O)c1
inactive: Potency [1] | Potency [2] | Potency [7] | Potency [9] | Potency [3] | Potency [6]

O=[N+]([O-])c1nccn1CO[C@@H](CO)[C@H](O)CO
inactive: Potency [1] | Potency [2] | Potency [7] | Potency [3] | Potency [4] | Potency [5] | Potency [6]

NC(Cc1ccc(F)cc1)C(=O)O (stereo unspecified)
inactive: viability change, negative = cytotoxic [1] 0.439% [at 8.39 µM] | activity change, negative = inhibition [2] 1.28% [at 10.5 µM] | viability change, negative = cytotoxic [3] 2.83% [at 8.39 µM] | activity, negative = inhibition [4] 25.2% [at 8.39 µM] | activation [5] 1.4% [at 8.39 µM] | activation [6] 1.31% [at 8.39 µM]

CCOc1ccc(NC(N)=O)cc1
inactive: Potency [1] | Potency [2] | Potency [8] | Potency [3] | Potency [4] | Potency [5] | Potency [6]

CCOC(=O)COc1ccc2c(c1)CC(NCC(O)c1cccc(Cl)c1)CC2 (stereo unspecified)
inactive: Potency [2] | Potency [9] | Potency [8] | Potency [4] | Potency [5]

C=O
inactive: Potency [1] | Potency [10] | Potency [9] | Potency [3] | Potency [4] | Potency [5] | Potency [6]

ClC(Cl)Cl
inactive: Potency [1] | Potency [10] | Potency [3] | Potency [6]

CC(C)NCC(O)COc1ccc(CCOCC2CC2)cc1 (stereo unspecified)
inactive: Potency [1] | Potency [10] | Potency [8] | Potency [3]

CN(C)C(=O)NC1(c2ccccc2)CCN(CCC[C@]2(c3ccc(Cl)c(Cl)c3)CCCN(C(=O)c3ccccc3)C2)CC1
inactive: activity change, negative = inhibition [2] -2.4% [at 23.6 µM] | viability change, negative = cytotoxic [10] -28.7% [at 19 µM] | activity, negative = inhibition [9] -20.2% [at 19 µM] | activation [6] -9.82% [at 19 µM]

CC[C@H]1CC[C@H](NCc2cc3c(cc2OC)[C@H]2C[C@H]2C(=O)N3C)[C@H](c2ccccc2)N1
inactive: Potency [2] | Potency [5] | Potency [6]
active: Potency [4] 21.7 µM

O=C(CC(=O)C(F)(F)F)c1ccccc1
active: Potency [8] 55.3 µM | Potency [5] 6.2 µM | Potency [6] 17.5 µM
inactive: Potency [10] | Potency [7] | Potency [9] | Potency [4]

CCCCNC(=S)NCCCC
inactive: Potency [2] | Potency [5] | Potency [6]
active: Potency [9] 48.6 µM

O=C1N(c2ccccc2)c2ccccc2C1(Cc1ccncc1)Cc1ccncc1
inactive: Potency [2] | Potency [10] | Potency [7] | Potency [9] | Potency [8] | Potency [3] | Potency [4] | Potency [5]

CN(C)CC[C@@H](c1ccc(Cl)cc1)c1ccccn1
inactive: Potency [1] | Potency [10] | Potency [3]

C=CC(C)(O)CC/C=C(\C)CCC=C(C)C (stereo unspecified)
inactive: Potency [1] | Potency [10] | Potency [7] | Potency [3]

CCCOCCC
inactive: Potency [2] | Potency [7] | Potency [9] | Potency [8] | Potency [3] | Potency [6]

O=Cc1ccc(O)c(O)c1O
inactive: Potency [2] | Potency [10] | Potency [7] | Potency [9] | Potency [3]

NS(=O)(=O)c1cc(-c2nn[nH]n2)c(NCc2cccs2)cc1Cl
inactive: Potency [2] | Potency [7] | Potency [3] | Potency [6]

Cc1cc(NS(=O)(=O)c2ccc(N)cc2)nc(C)n1
active: Potency [8] 11.9 µM
inactive: Potency [1] | Potency [7] | Potency [9] | Potency [3] | Potency [6]

CC1=NN(c2cc(Cl)c(S(=O)(=O)O)cc2Cl)C(=O)C1N=Nc1ccc(S(=O)(=O)O)cc1 (stereo unspecified)
inactive: Potency [2] | Potency [6]

O=C1CCN(c2ccccc2)N1
inactive: Potency [2] | Potency [10] | Potency [7] | Potency [9] | Potency [3] | Potency [4] | Potency [5]

CCOC(=O)C(Br)c1ccccc1 (stereo unspecified)
inactive: Potency [1] | Potency [10] | Potency [9] | Potency [8] | Potency [3] | Potency [6]

CC(C)C1=CC2=CC[C@@H]3[C@](C)(CCC[C@@]3(C)C(=O)O)[C@H]2CC1
inactive: Potency [7] | Potency [9] | Potency [8] | Potency [3] | Potency [5]

O=C1Nc2ccc([N+](=O)[O-])cc2C1=O
inactive: Potency [2] | Potency [7] | Potency [8] | Potency [3] | Potency [6]

CCOc1ccccc1N
inactive: Potency [2] | Potency [3] | Potency [5] | Potency [6]
active: Potency [4] 15.2 µM

Cc1nc(N)nc(N)c1-c1ccc(Cl)c(Cl)c1
active: Potency [4] 0.841 µM
inactive: Potency [2] | Potency [10] | Potency [5]

CCCCCCCCc1ccc(S(=O)(=O)O)cc1
inactive: Potency [1] | Potency [7] | Potency [9] | Potency [8] | Potency [3]

C1CCOC1
inactive: Potency [1] | Potency [10] | Potency [7] | Potency [9] | Potency [3] | Potency [4] | Potency [5]

CCCCCCCCCCCCOCCOS(=O)(=O)O
inactive: Potency [10] | Potency [7] | Potency [8] | Potency [3] | Potency [4] | Potency [5] | Potency [6]

Source: PubChem BioAssay (Tox21)
